The values that follow come from PubChem BioAssay (NCATS).

Test [1] addresses Peroxisome proliferator-activated receptor delta (Homo sapiens) (UniProt Q03181). In words: qHTS assay for small molecule agonists of peroxisome proliferator-activated receptor delta signaling (AID 588534).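 Further: 0% = DMSO basal wells and 100% = positive control agonist at 10 µM.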 The method in brief: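 Cells carrying a PPAR-delta beta-lactamase reporter were treated with compounds for 18 h at 37 °C in agonist mode. CCF4 fluorescence was read after 2 h; EC50 and efficacy from Hill fits.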
(In general: Quantitative high-throughput screening tests each substance at several concentrations.)

Test [2] is described as follows: qHTS assay for small molecule antagonists of peroxisome proliferator-activated receptor delta signaling (AID 588535).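 Further: cells co-treated with a PPAR-delta agonist as stimulator during compound exposure.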 The note with it: HEK293T PPARd-UAS-bla, beta-lactamase FRET ratio, 18 h; 460 nm channel. The method in brief:
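Reporter: UAS-bla under PPAR-delta response element, HEK293T host. Medium: 2% charcoal/dextran FBS. Dosing: titration, 18 hrs, 37 C. Detection: CCF4, 2 hrs RT, 405 ex/460 and 530 em.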

The target in test [3] is Peroxisome proliferator-activated receptor gamma (Homo sapiens) (UniProt P37231). In words: qHTS assay for small molecule agonists of peroxisome proliferator-activated receptor gamma signaling (AID 588536; active means well fitted curve in the direction sought with a large enough effect in the signal ratio, with a control signal flat, not every such curve was filed as active; the % refers to the signal ratio;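 further: 0% = DMSO basal wells and 100% = rosiglitazone at 2 µM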). Put shortly:
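HEK293 UAS-bla reporter line, 1% charcoal/dextran FBS; titration, 16 h, 37 C; CCF4 loading 2 h RT; fluorescence 460/530 nm. Normalized to rosiglitazone 2 uM = 100%, DMSO = 0%.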

The target is the same in test [4]. In words: qHTS assay for small molecule antagonists of peroxisome proliferator-activated receptor gamma signaling (AID 588537; active means well fitted inhibition curve with a large enough effect in the signal ratio, with a control signal flat, not every such curve was filed as active; the % refers to the signal ratio;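 further: reporter cells co-stimulated with 50 nM rosiglitazone agonist during compound treatment; % of control where 0% means no effect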). Put shortly:
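We seeded GeneBLAzer HEK293 reporter cells at 3000 per well, allowed 6-6.5 h attachment at 37 C, then co-treated with test compound titrations and 50 nM rosiglitazone overnight (16 h). Inhibition was quantified from 460/530 nm emission ratios.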

Test [5] addresses Vitamin D3 receptor (Homo sapiens) (UniProt P11473). In words: qHTS assay for small molecule antagonists of vitamin D receptor signaling (AID 588541).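 Further: receptor activated by calcitriol during compound treatment; series mostly up to about 77 µM; on the % scale 0 is the no-effect control and ±100 the full control effect.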 The method in brief:
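VDR-UAS-bla HEK293T cells (2000/well, 2% charcoal-stripped FBS) were treated with titrated compounds plus 1-alpha,25-dihydroxyvitamin D3 (50 nM or 3 nM final) for 16 h at 37 C. CCF4 beta-lactamase fluorescence was read; Hill fits gave IC50.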

The target is the same in test [6]. In words: qHTS assay for small molecule agonists of vitamin D receptor signaling (AID 588543).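 Further: 0% = DMSO basal and 100% = reference agonist control.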 Put shortly: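 Measured: β-lactamase reporter activity (CCF4, 405 nm excitation, 460/530 nm emission) in HEK293T VDR-UAS-bla cells after 16 h compound exposure at 37 °C. Normalization against 50 nM 1α,25-dihydroxyvitamin D3 and DMSO; Hill-fit EC50.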
The target in test [7] is Retinoic acid receptor RXR-alpha (Homo sapiens) (UniProt P19793). In words: qHTS assay for small molecule agonists of retinoid X receptor alpha signaling (AID 588544).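 Further: 0% = DMSO basal wells and 100% = reference agonist.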
For test [8], the target named is Thyroid hormone receptor beta (Homo sapiens) (UniProt P10828). In words: qHTS assay for small molecule agonists of thyroid hormone receptor beta signaling (AID 588545).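 Further: 0% = DMSO only and 100% = 10 nM T3.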 Put shortly: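 TR-UAS-bla GripTite HEK 293 cells (2500/well, medium with 2% charcoal/dextran FBS) were treated in agonist mode for 18 h at 37 C, titrated. Beta-lactamase was read by CCF4 ratio after 2 h; normalized to 10 nM T3 (100%) and DMSO, Hill-fitted for EC50 and efficacy.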

The nature of test [9]: qHTS assay for small molecule antagonists of retinoid X receptor alpha signaling (AID 588546; active means well fitted inhibition curve with a large enough effect in the signal ratio, with a control signal flat, not every such curve was filed as active; the % refers to the signal ratio;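 further: cells stimulated with 9-cis-retinoic acid as agonist; on the % scale 0 is the no-effect control and ±100 the full control effect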). As to conditions: HEK293T RXRa-UAS-bla, beta-lactamase ratio, antagonist mode; measured here: W530 green channel, cytotoxicity proxy. The method in brief:
(§1)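 Beta-lactamase reporter inhibition, read as CCF4 fluorescence ratio (ex 405, em 460/530 nm) after 2 h at RT. HEK293T UAS-bla cells, 2500/well, were stimulated with 9-cis-RA at 500 or 100 nM final alongside test compound for 18 h at 37 C.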

Test [10] addresses Thyroid hormone receptor beta (Homo sapiens) (UniProt P10828). In words: qHTS assay for small molecule antagonists of thyroid hormone receptor beta signaling (AID 588547; active means well fitted inhibition curve with a large enough effect in the signal ratio, with a control signal flat, not every such curve was filed as active; the % refers to the signal ratio;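 further: cells stimulated with 0.4 nM T3 agonist during compound exposure; series mostly up to about 77 µM; on the % scale 0 is the no-effect control and ±100 the full control effect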). As to conditions: TR-UAS-bla HEK293, beta-lactamase ratio, antagonist mode, 18 h. The method in brief:
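TR-UAS-bla GripTite HEK293 cells in 2% charcoal/dextran FBS medium were preincubated 4 h at 37 C, given compound (0.59 nM to 92 uM) plus 0.4 nM T3 (final) for 18 h, then CCF4 for 2 h at RT; Hill fit gave IC50.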

Test [11] is described as follows: qHTS assay for environmental chemicals that activate the Aryl hydrocarbon Receptor (AhR) signaling pathway (AID 651777; active means well fitted curve in the direction sought with a large enough effect; an effect the other way counts as inactive or inconclusive; further: % of control where 0% means no effect; nearly all actives have a fitted effect of over 15% in size). The note with it: 1A2-DRE human hepatoma cells, luciferase, 24 h; activation: stronger effect = higher value. Put shortly: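 Human hepatoma 1A2-DRE cells, stably carrying a dioxin response element and CYP1A2 promoter driving luciferase, were exposed to compounds for 24 hr at 37 C and 5% CO2. Luciferase signal was then read after 30 min One-Glo at room temperature.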

For test [12], the target named is Peroxisome proliferator-activated receptor alpha (Homo sapiens) (UniProt Q07869). In words: qHTS assay for small molecule agonists of the peroxisome proliferator-activated receptor alpha (PPARalpha) signaling pathway (AID 651778; active means well fitted curve in the direction sought with a large enough effect; an effect the other way counts as inactive or inconclusive; further: % of control where 0% means no effect). As to conditions: PathHunter PPARalpha complementation, chemiluminescence, 6 h; max response: stronger effect = higher value. Put shortly: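 Cells plated at 2,000/well and held overnight at 37 C, 5% CO2, then compound added by pin tool for 6 hr; after PathHunter detection reagent and 60 min at room temperature, chemiluminescence from enzyme complementation was read.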

Test [13] is described as follows: qHTS assay for small molecule agonists of the antioxidant response element (ARE) signaling pathway measured by Nrf2-dependant transcriptional activity - cell viability counter screen (AID 720653; active means well fitted curve in the direction sought with a large enough effect in the repeat runs; an effect the other way counts as inactive or inconclusive; further: on the % scale 0 is the no-effect control and ±100 the full control effect). As to conditions: ARE-bla HepG2 viability, CellTiter-Glo ATP luminescence, 16 h; max response: stronger effect = lower value. Put shortly: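 ARE-bla HepG2 cells (2,000/well) rested 5 hrs at 37C/5% CO2, then exposed to compounds in DMSO for 16 hrs. Viability was read in the same wells as intracellular ATP by luminescence, 30 min at room temperature after reagent addition.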

A short description of test [14]: qHTS assay for cell viability of the p53RE-bla HCT-116 cell line (AID 743292; active means well fitted curve in the direction sought with a large enough effect; an effect the other way counts as inactive or inconclusive; further: on the % scale 0 is the no-effect control and ±100 the full control effect; nearly all actives have a fitted effect of over 55% in size). Put shortly: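 CellSensor p53RE-bla HCT-116 cells, 4,000/well, preincubated 5 h at 37 C, then exposed to compounds in DMSO for 16 h at 37 C. Viability read as CellTiter-Glo luminescence (intracellular ATP) after 30 min at room temperature.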
Test [15] has as its target Glucocorticoid receptor (Homo sapiens) (UniProt P04150). In words: qHTS assay for small molecule agonists of glucocorticoid receptor signaling (AID 588532; active means well fitted curve in the direction sought with a large enough effect in the signal ratio, with a control signal flat; the % refers to the signal ratio;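 further: 100% = dexamethasone at 0.1 µM and 0% = DMSO only wells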). As to conditions: HeLa MMTV-bla, beta-lactamase ratio, agonist, 18 h; activation: stronger effect = higher value, percent of dexamethasone control, DMSO zero. The method in brief:
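Titration series, up to 92 uM, applied to GRE-bla HeLa cells for 18 h at 37 C. Detection by CCF4 FRET substrate after 2 h at RT.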

The target of test [16] is Retinoic acid receptor RXR-alpha (Homo sapiens) (UniProt P19793). In words: qHTS assay for small molecule antagonists of retinoid X receptor alpha signaling (AID 588546).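 Further: cells stimulated with 9-cis-retinoic acid as agonist; on the % scale 0 is the no-effect control and ±100 the full control effect.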 The note with it: HEK293T RXRa-UAS-bla, beta-lactamase ratio, antagonist mode. Put shortly: as §1
The nature of test [17]: qHTS assay for small molecule activators of the p53 signaling pathway (AID 651743; active means well fitted activation curve with a large enough effect in the signal ratio, not every such curve was filed as active; the % refers to the signal ratio; further: series mostly up to about 92 µM; % of control where 0% means no effect). The note with it: HCT-116 p53RE-bla, beta-lactamase FRET ratio, 16 h; activation: stronger effect = higher value. The method in brief:
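Cell-based beta-lactamase reporter (p53 response elements, HCT-116 background). After a 5-hour preincubation, cells received compound for 16 hours at 37 C; substrate development ran 2 hours at room temperature.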

A short description of test [18]: qHTS assay for small molecule agonists of the antioxidant response element (ARE) signaling pathway measured by Nrf2-dependant transcriptional activity (AID 720636; active means well fitted curve in the direction sought with a large enough effect in the repeat runs; an effect the other way counts as inactive or inconclusive; further: % of control where 0% means no effect). Put shortly: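 ARE-luc HepG2 cells carrying an Nrf2-responsive luciferase reporter were plated in medium with 1% dialyzed FBS, left 6 hr at 37 C to attach, then exposed to compound for 16 hr. Luciferase luminescence was read after ONE-Glo addition.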

Test [19] can be described thus: qHTS assay for cell viability of HEK293 cells (AID 743288; active means well fitted curve in the direction sought with a large enough effect; an effect the other way counts as inactive or inconclusive; further: on the % scale 0 is the no-effect control and ±100 the full control effect; nearly all actives have a fitted effect of over 50% in size). As to conditions: ATP luminescence (CellTiter-Glo), 18 h; max response: stronger effect = lower value. Put shortly:
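Luminescent ATP quantitation served as the viability read-out. Cells (parental HEK293, 2,000/well) received compounds after at least 5 h at 37 C and were exposed for 18 h before a 30 min room-temperature reagent step.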

Test [20] deals with Nuclear receptor subfamily 1 group I member 2 (Rattus norvegicus) (UniProt Q9R1A7). In words: qHTS assay for small molecule activators of the rat pregnane X receptor (rPXR) signaling pathway (AID 651751; call rule not given here; further: 0% is about no effect). The note with it: rPXR reporter cells, luciferase (One-Glo), 24 h.

Results filed as inconclusive are left out. Activity calls are given as the source filed them. Unless noted, the call rests on the fitted dose curve.

Sequence of Peroxisome proliferator-activated receptor alpha (Homo sapiens) (Q07869 whole entry, looked up): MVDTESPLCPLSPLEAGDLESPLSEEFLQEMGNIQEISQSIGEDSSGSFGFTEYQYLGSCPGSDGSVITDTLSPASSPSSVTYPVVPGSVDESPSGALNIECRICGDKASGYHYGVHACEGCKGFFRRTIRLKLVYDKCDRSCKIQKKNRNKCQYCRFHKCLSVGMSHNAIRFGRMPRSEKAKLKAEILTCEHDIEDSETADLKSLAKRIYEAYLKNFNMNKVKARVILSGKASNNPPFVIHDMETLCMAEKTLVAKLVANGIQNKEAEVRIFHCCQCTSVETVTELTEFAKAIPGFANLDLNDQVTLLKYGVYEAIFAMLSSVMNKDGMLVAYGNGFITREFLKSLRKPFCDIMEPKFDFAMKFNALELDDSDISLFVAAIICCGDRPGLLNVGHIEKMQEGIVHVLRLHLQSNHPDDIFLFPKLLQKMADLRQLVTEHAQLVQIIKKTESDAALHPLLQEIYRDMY
Sequence of Peroxisome proliferator-activated receptor delta (Homo sapiens) (Q03181 whole entry, looked up): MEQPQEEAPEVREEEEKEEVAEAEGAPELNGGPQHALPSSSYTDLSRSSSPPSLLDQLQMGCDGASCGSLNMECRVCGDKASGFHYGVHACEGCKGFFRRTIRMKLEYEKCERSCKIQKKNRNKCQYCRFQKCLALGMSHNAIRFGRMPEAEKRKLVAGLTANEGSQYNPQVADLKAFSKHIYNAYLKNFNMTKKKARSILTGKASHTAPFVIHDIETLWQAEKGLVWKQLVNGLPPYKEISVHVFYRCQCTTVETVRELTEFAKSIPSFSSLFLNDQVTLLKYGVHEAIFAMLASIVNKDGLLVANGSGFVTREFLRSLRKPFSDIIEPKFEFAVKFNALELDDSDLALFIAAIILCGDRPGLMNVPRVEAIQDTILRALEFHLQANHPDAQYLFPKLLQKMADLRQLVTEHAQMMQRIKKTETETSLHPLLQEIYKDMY
Sequence of Vitamin D3 receptor (Homo sapiens) (P11473 whole entry, looked up): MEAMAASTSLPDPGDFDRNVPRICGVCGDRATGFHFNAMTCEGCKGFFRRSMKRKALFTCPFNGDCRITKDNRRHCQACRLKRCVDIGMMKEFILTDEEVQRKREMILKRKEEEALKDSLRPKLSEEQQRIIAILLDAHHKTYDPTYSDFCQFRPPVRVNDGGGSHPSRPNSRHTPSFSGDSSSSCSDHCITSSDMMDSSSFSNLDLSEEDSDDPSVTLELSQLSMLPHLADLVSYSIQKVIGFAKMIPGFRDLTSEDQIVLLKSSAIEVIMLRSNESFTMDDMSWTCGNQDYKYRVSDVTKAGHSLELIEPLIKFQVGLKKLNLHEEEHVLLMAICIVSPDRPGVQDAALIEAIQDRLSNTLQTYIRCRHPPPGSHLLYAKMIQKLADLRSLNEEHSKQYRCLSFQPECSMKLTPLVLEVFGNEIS
Sequence of Thyroid hormone receptor beta (Homo sapiens) (P10828 whole entry, looked up): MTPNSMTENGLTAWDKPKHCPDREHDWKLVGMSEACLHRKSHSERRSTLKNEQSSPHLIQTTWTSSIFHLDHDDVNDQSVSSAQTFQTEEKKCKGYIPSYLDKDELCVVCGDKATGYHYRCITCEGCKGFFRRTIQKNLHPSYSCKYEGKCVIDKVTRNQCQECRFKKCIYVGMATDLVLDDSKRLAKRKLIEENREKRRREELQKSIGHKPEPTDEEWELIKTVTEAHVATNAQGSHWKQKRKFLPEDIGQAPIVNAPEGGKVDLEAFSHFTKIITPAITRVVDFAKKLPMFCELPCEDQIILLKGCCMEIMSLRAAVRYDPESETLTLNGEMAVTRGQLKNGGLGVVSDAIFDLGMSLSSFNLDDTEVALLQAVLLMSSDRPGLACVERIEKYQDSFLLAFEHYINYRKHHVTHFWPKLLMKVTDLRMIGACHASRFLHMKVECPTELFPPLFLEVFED
Sequence of Glucocorticoid receptor (Homo sapiens) (P04150 whole entry, looked up): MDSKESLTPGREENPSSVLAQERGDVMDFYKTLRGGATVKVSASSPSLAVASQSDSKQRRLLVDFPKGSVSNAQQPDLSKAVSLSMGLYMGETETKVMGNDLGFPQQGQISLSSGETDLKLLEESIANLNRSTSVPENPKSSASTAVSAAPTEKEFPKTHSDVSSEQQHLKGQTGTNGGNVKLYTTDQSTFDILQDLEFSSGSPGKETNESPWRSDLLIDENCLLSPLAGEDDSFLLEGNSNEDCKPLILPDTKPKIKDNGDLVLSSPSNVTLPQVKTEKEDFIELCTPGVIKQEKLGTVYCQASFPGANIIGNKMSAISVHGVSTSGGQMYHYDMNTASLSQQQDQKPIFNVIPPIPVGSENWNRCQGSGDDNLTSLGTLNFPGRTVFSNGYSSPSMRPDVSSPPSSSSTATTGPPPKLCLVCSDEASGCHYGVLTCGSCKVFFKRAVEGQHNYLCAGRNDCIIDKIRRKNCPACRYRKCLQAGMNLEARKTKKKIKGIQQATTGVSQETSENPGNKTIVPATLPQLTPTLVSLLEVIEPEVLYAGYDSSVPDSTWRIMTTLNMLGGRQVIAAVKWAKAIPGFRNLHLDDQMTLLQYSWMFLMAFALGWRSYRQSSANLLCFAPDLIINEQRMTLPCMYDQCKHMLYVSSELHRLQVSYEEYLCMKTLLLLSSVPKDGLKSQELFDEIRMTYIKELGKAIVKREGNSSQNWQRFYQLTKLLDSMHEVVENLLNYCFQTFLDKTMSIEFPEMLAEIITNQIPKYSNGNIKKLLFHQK
Sequence of Nuclear receptor subfamily 1 group I member 2 (Rattus norvegicus) (Q9R1A7 whole entry, looked up): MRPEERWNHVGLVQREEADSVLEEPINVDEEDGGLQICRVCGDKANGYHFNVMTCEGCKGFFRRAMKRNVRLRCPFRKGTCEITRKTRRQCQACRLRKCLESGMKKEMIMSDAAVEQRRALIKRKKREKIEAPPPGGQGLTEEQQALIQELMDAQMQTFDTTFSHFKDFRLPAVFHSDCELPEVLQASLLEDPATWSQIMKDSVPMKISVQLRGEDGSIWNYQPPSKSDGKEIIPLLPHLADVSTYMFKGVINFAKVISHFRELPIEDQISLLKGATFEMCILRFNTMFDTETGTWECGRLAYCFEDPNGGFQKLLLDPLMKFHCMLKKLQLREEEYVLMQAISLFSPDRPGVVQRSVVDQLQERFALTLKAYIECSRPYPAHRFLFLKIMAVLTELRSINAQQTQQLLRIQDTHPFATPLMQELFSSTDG
Sequence of Retinoic acid receptor RXR-alpha (Homo sapiens) (P19793 whole entry, looked up): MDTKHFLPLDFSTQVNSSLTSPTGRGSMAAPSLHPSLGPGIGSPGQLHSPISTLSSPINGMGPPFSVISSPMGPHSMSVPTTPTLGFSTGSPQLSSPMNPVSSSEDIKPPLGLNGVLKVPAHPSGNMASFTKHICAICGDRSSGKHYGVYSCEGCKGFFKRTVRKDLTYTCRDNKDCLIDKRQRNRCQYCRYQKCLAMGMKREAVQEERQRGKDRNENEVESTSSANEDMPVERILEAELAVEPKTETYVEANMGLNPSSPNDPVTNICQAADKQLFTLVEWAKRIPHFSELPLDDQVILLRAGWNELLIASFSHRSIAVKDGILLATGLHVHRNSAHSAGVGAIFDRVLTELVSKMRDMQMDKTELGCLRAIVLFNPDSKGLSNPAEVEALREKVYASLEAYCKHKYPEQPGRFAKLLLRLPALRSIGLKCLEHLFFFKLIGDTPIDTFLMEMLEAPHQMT
Sequence of Peroxisome proliferator-activated receptor gamma (Homo sapiens) (P37231 whole entry, looked up): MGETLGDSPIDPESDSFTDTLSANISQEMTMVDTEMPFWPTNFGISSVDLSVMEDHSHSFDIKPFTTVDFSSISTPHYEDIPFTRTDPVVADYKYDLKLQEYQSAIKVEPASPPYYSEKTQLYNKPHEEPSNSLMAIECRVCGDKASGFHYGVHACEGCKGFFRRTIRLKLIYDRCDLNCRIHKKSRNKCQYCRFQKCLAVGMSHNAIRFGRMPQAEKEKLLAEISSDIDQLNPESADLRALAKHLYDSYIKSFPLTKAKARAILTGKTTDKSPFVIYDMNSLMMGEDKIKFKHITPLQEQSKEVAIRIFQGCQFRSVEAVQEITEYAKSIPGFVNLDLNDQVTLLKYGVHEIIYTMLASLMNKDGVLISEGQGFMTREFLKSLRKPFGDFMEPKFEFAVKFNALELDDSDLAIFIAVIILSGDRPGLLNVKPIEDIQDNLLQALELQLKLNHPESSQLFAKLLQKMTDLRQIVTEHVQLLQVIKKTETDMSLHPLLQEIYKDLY

Turning to `CCOc1nc(C(Cl)(Cl)Cl)ns1`, the call in test [1] and in [6] was inactive. In addition, the max response in [2] is -34.9%; in test [9] it was -10.8%; in test [12], -0.167% (inactive); in test [13] it was -1.82% (inactive). The Potency entry in [3], in [4], in test [5], in [7], in test [8] and in [14] was “inactive” throughout. In addition, the activity change % (negative = inhibition) in [10] is 11.9% (inactive). Also, in [11], the activation was 7.64% (inactive).
Take `Nc1cnn(-c2ccccc2)c(=O)c1Cl`: the activation in test [15] is -1.22% (inactive); in [17], -0.0509% (inactive); in test [11], 6.85% (inactive). Also, the call in test [1] and in [6] was inactive. The max response in test [2] is 13.7%; in test [9], -1.68%; in test [16], -7.65% (inactive); in test [12] it was -1.54% (inactive); in test [13] it was 11.3% (inactive); in test [19], -10.4% (inactive). Moreover, the max response in test [20] was 4.89% (inactive). For the same compound, the Potency result in test [3], in test [4], in [5], in [7], in [8] and in test [18] was “inactive” each time. In addition, the Potency result in test [14] was “inactive”. In addition, the activity change % (negative = inhibition) in test [10] was -13.7% (inactive).
As to `CCSCc1ccccc1OC(=O)NC`, the activation was 1.02% (inactive) in test [15] and 3.49% (inactive) in test [17]. The compound was called inactive in test [1] and in [6]. In addition, the Potency entry in test [3], in test [4], in test [5], in test [7], in test [8] and in test [18] was “inactive” throughout. Besides, the Potency entry in test [14] was “inactive”. For the same compound, the max response was -7.11% in test [9]; -0.372% (inactive) in [12]; -3.42% (inactive) in [13]; -9.67% (inactive) in test [19]; 0.0425% (inactive) in [20]. The activity change % (negative = inhibition) in [10] is -8.58% (inactive).
For the compound `O=C(Nc1ccccc1)Nc1ccnc(Cl)c1`, the values for the activation in [15], in test [17] and in test [11] were -0.972% (inactive), 4.1% (inactive) and 11% (inactive), respectively. Moreover, the compound was called inactive in test [1] and in [6]. The Potency result in test [3], in test [4], in [5], in [8] and in test [14] was “inactive” each time. For the same compound, the activity change % (negative = inhibition) in [10] is 16% (inactive). Moreover, the max response is -3.22% (inactive) in [13], -3.84% (inactive) in test [19] and 9.67% (inactive) in test [20].
`O=C(NC(=O)c1c(F)cccc1F)Nc1cc(Cl)c(OC(F)(F)C(F)F)c(Cl)c1`: the activation in test [15] is 12.6% (inactive); in [17] it was -1.27% (inactive). The compound was called inactive in test [1]. Besides, the Potency result in test [3], in test [4], in test [7], in [8], in test [18] and in test [14] was “inactive” in each case. The max response in test [9] is -11.9%; in test [16] it was 21.4% (inactive); in test [12], -1.91% (inactive); in test [13], -11.1% (inactive); in [19], -28.3% (inactive); in [20] it was -0.359% (inactive). Besides, the activity change % (negative = inhibition) in test [10] was -14.9% (inactive).
With `CCOP(=S)(OCC)SCCl`, the figures for the activation in test [15], in [17] and in [11] were 12.1% (inactive), 0.473% (inactive) and 0.0178% (inactive), respectively. In addition, the Potency entry in [3], in test [5], in [18] and in test [14] was “inactive” throughout. For the same compound, the outcome in test [6] was inactive. Moreover, the activity change % (negative = inhibition) in test [10] was -1.44% (inactive). For the same compound, the max response in test [12] was -3.54% (inactive); in test [13], -13.5% (inactive); in [19], -19.2% (inactive); in test [20], -4.02% (inactive).
